Measured values reported in the supplement of paper PMC9262897, “Low-cost anti-mycobacterial drug discovery using engineered E. coli” (Nature Communications, 2022).
Structures can show the parent of a compound that is named as a salt. ± gives the standard deviation of the averaged measurements.

Legend:
Assay in all cases: growth (OD600 after 10 h); higher = more growth (less inhibition)
[1] = test system: E. coli TESEC Alr+ wild-type control; details: compound 0.1 mM; raw OD600 reference: median of DMSO wells 0.241, cell-free background 0.041
Procedure: (§1)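 TESEC Mtb Alr E. coli, or the Alr+ wild-type control, in 384-well plates with Prestwick library compounds at 0.1 mM and 1% DMSO, across arabinose induction levels of 1E3 to 1E7 nM. Growth is read as OD600 after 10 h at 37 °C in triplicate biological replicates.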

[2] = test system: E. coli TESEC Mtb Alr; details: compound 0.1 mM
Procedure: as §1

[3] = test system: E. coli TESEC Mtb Asd; details: compound 0.1 mM
Procedure: (§2)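 TESEC E. coli strains in which the native enzyme is deleted and replaced by arabinose-inducible Mtb Asd, DapB, CysH or TrpD, each grown in its selective medium. Strains were screened against the Prestwick library at 0.1 mM and 1% DMSO in 384-well format at low and high arabinose induction. Growth is read as OD600 after 10 h in triplicate.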

[4] = test system: E. coli TESEC Mtb DapB; details: compound 0.1 mM
Procedure: as §2

[5] = test system: E. coli TESEC Mtb Alr; details: compound 0.1 mM; remark: listed apart in the source
Procedure: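 TESEC Mtb Alr E. coli (ΔaraC ΔtolC ΔentC Δalr ΔdadX, arabinose-inducible Mtb Alr) or the Alr+ wild-type control strain, grown in defined M9-fructose medium without D-alanine in 96-well plates with Prestwick library compounds at 0.1 mM and 1% DMSO. Low Alr induction is 0.1 µM arabinose and high induction is 10 mM arabinose.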

[6] = arabinose 1000 nM, raw OD600 reference: median of DMSO wells 0.294, cell-free background 0.041
[7] = arabinose 10000 nM, raw OD600 reference: median of DMSO wells 0.264, cell-free background 0.041
[8] = arabinose 100000 nM, raw OD600 reference: median of DMSO wells 0.201, cell-free background 0.041
[9] = arabinose 1000000 nM, raw OD600 reference: median of DMSO wells 0.193, cell-free background 0.041
[10] = arabinose 10000000 nM, raw OD600 reference: median of DMSO wells 0.146, cell-free background 0.041
[11] = arabinose induction (level): High, raw OD600 reference: median of DMSO wells 0.331, cell-free background 0.041
[12] = arabinose induction (level): Low, raw OD600 reference: median of DMSO wells 0.417, cell-free background 0.041
[13] = arabinose induction (level): High, raw OD600 reference: median of DMSO wells […], cell-free background 0.041
[14] = arabinose induction (level): Low, raw OD600 reference: median of DMSO wells 0.227, cell-free background 0.041
[15] = arabinose 100 nM, raw OD600 reference: median of DMSO wells 0.413, cell-free background 0.052
[16] = arabinose 10000000 nM, raw OD600 reference: median of DMSO wells […], cell-free background 0.052

SMILES	growth [1]	growth [2, 6]	growth [2, 7]	growth [2, 8]	growth [2, 9]	growth [2, 10]	growth [3, 11]	growth [3, 12]	growth [4, 13]	growth [4, 14]	growth [5, 15]	growth [5, 16]
Cc1cc(=O)oc2cc(O)ccc12 [Hymecromone]	0.227 ± 0.0065	0.286 ± 0.024	0.25 ± 0.0054	0.177 ± 0.012	0.182 ± 0.0058	0.148 ± 0.0076	0.317 ± 0.033	0.411 ± 0.013	0.198 ± 0.0059	0.208 ± 0.032	0.406 ± 0.017	0.355 ± 0.0061
O=C1NCCN1c1ncc([N+](=O)[O-])s1 [Niridazole]	0.0479 ± 0.0055	0.0513 ± 0.005	0.0413 ± 0.0019	0.0452 ± 0.0004	0.0407 ± 0.00045	0.0598 ± 0.023	0.0946 ± 0.0021	0.203 ± 0.07	0.161 ± 0.015	0.177 ± 0.022	0.119 ± 0.025	0.0512 ± 0.00072
CNC(=C[N+](=O)[O-])NCCSCc1ccc(CN(C)C)o1 [Ranitidine hydrochloride]	0.235 ± 0.0096	0.283 ± 0.015	0.252 ± 0.0043	0.203 ± 0.0086	0.179 ± 0.0036	0.1447 ± 0.0011	0.323 ± 0.037	0.455 ± 0.058	0.191 ± 0.011	0.234 ± 0.032	0.408 ± 0.0097	0.338 ± 0.0081
CCc1cc(Cl)c(OC)c(C(=O)NC[C@@H]2CCCN2CC)c1O [S(-)Eticlopride hydrochloride]	0.191 ± 0.013	0.242 ± 0.024	0.271 ± 0.0095	0.17 ± 0.0077	0.122 ± 0.0019	0.163 ± 0.0043	0.189 ± 0.015	0.356 ± 0.07	0.181 ± 0.011	0.259 ± 0.0028	0.399 ± 0.0083	0.272 ± 0.021
CC(C)(C)NC[C@H](O)COc1cccc2c1CCCC2=O [(-) -Levobunolol hydrochloride]	0.227 ± 0.022	0.295 ± 0.0092	0.253 ± 0.0095	0.189 ± 0.0065	0.1733 ± 0.0014	0.141 ± 0.0056	0.401 ± 0.085	0.428 ± 0.059	0.203 ± 0.0036	0.221 ± 0.019	0.403 ± 0.013	0.334 ± 0.0023
C[C@]12C=CC(=O)C=C1CC[C@@H]1[C@@H]2[C@@H](O)C[C@@]2(C)[C@H]1CC[C@]2(O)C(=O)CO [Prednisolone]	0.213 ± 0.0043	0.263 ± 0.0084	0.248 ± 0.01	0.162 ± 0.0057	0.147 ± 0.0034	0.13 ± 0.0047	0.258 ± 0.038	0.456 ± 0.034	0.179 ± 0.015	0.254 ± 0.041	0.426 ± 0.009	0.306 ± 0.011
CC(C)(C)NCC(O)c1cc(O)cc(O)c1 (stereo not given) [Terbutaline hemisulfate]	0.251 ± 0.0065	0.301 ± 0.0057	0.265 ± 0.0072	0.238 ± 0.047	0.1766 ± 0.0011	0.163 ± 0.0049	0.293 ± 0.03	0.385 ± 0.042	0.226 ± 0.004	0.221 ± 0.013	0.402 ± 0.0092	0.354 ± 0.026
CS(=O)(=O)c1ccc(C2=C(c3ccccc3)C(=O)OC2)cc1 [Rofecoxib]	0.182 ± 0.012	0.2483 ± 0.0006	0.242 ± 0.019	0.184 ± 0.037	0.151 ± 0.008	0.144 ± 0.011	0.336 ± 0.1	0.362 ± 0.097	0.205 ± 0.0062	0.213 ± 0.009	0.409 ± 0.015	0.302 ± 0.041
C[N+]1(C)CCC(=C(c2ccccc2)c2ccccc2)CC1 [Diphemanil methylsulfate]	0.206 ± 0.0076	0.289 ± 0.01	0.255 ± 0.01	0.197 ± 0.013	0.16 ± 0.014	0.153 ± 0.0035	0.203 ± 0.027	0.352 ± 0.065	0.187 ± 0.015	0.25 ± 0.028	0.4115 ± 0.0028	0.36 ± 0.015
CCC(C)(C)C(=O)O[C@H]1C[C@@H](C)C=C2C=C[C@H](C)[C@H](CC[C@@H]3C[C@@H](O)CC(=O)O3)[C@H]21 [Simvastatin]	0.198 ± 0.017	0.201 ± 0.015	0.161 ± 0.0024	0.113 ± 0.0033	0.053 ± 0.0021	0.0742 ± 0.004	0.0906 ± 0.015	0.197 ± 0.023	0.161 ± 0.021	0.175 ± 0.0069	0.392 ± 0.014	0.0705 ± 0.023
CN(C(=O)C(Cl)Cl)c1ccc(OC(=O)c2ccco2)cc1 [Diloxanide furoate]	0.185 ± 0.0099	0.264 ± 0.018	0.256 ± 0.01	0.169 ± 0.0067	0.172 ± 0.0079	0.167 ± 0.004	0.366 ± 0.011	0.353 ± 0.024	0.2046 ± 0.0011	0.21 ± 0.02	0.415 ± 0.016	0.374 ± 0.025
C[C@]12CCC(=O)C=C1CC[C@@H]1[C@@H]2[C@@H](O)C[C@@]2(C)[C@H]1CC[C@]2(O)C(=O)CO [Hydrocortisone base]	0.218 ± 0.012	0.265 ± 0.024	0.253 ± 0.0038	0.173 ± 0.026	0.169 ± 0.0059	0.137 ± 0.0037	0.294 ± 0.076	0.307 ± 0.074	0.183 ± 0.017	0.209 ± 0.047	0.407 ± 0.0089	0.302 ± 0.0092
COc1c(O[C@@H]2O[C@H](CO)[C@@H](O)[C@H](O)[C@H]2O)cc2c(c1OC)-c1ccc(SC)c(=O)cc1[C@@H](NC(C)=O)CC2 [Thiocolchicoside]	0.254 ± 0.01	0.307 ± 0.0068	0.275 ± 0.0073	0.229 ± 0.023	0.186 ± 0.0019	0.149 ± 0.0088	0.271 ± 0.091	0.291 ± 0.082	0.206 ± 0.024	0.236 ± 0.015	0.414 ± 0.011	0.35 ± 0.023
CN(C)[C@@H]1C(=O)C(C(=O)NCNCCCC[C@H](N)C(=O)O)=C(O)[C@@]2(O)C(=O)C3=C(O)c4c(O)cccc4[C@@](C)(O)[C@H]3C[C@@H]12 [Lymecycline]	0.178 ± 0.0022	0.221 ± 0.0059	0.18 ± 0.011	0.204 ± 0.016	0.0804 ± 0.0073	0.101 ± 0.0033	0.12 ± 0.0094	0.159 ± 0.0077	0.0866 ± 0.01	0.152 ± 0.0064	0.312 ± 0.031	0.0693 ± 0.0019
NC[C@H]1O[C@H](O[C@H]2[C@H](O)[C@@H](O[C@H]3O[C@H](CO)[C@@H](O)[C@H](N)[C@H]3O)[C@H](N)C[C@@H]2N)[C@H](N)C[C@@H]1O [Tobramycin]	0.0408 ± 0.00049	0.0407 ± 0.00085	0.03917 ± 0.00021	0.0411 ± 0.00055	0.03913 ± 0.00031	0.04083 ± 5.8e-05	0.0498 ± 0.00085	0.0468 ± 0.0021	0.04757 ± 0.0004	0.0491 ± 0.0037	0.0513 ± 0.0001	0.0502 ± 0.001
